For part of these data: Entries with a potency or affinity are not part of this list. The source made the active and inactive calls.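 Rule for the calls, unless noted: active = fitted half-maximal concentration within 10 nM to 100 µM, steepness 0.5 to 2, significant signal drop, low assay interference; inactive = the rest.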
Legend:
[1] = target: Cell division control protein 42 homolog (Homo sapiens) (UniProt P60953); assay: inhibition of fluorescent GTP binding to constitutively active Cdc42 – biochemical, multiplex bead flow cytometry, Bodipy-FL-GTP, dose response (AID 1333;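 active = fitted half-maximal concentration within the tested dose range, moderate curve steepness, a statistically real signal drop, and little compound fluorescence or tag-binding interference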)
[2] = target: Cell division control protein 42 homolog (Homo sapiens) (UniProt P60953); assay: inhibition of fluorescent GTP binding to wildtype Cdc42 – biochemical, multiplex bead flow cytometry, Bodipy-FL-GTP, dose response (AID 1334;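 active = fitted half-maximal concentration within the tested range, moderate curve steepness, significant signal drop, and little compound fluorescence or bead-linkage interference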); conditions: bead-based flow cytometry, Bodipy-FL-GTP binding to GST-Cdc42; at 100 µM (top of the series) unless noted
[3] = target: GTPase HRas (Homo sapiens) (UniProt P01112); assay: Ras wt fluorescent GTP loading blockade – biochemical, wildtype, multiplex bead flow cytometry, dose response (AID 1335); conditions: bead-based flow cytometry, Bodipy-GTP binding to GST-Ras; at 100 µM (top of the series) unless noted
[4] = test system: Ras-related protein Rab-7a (dog), GTP binding; assay: blockers of fluorescent GTP binding to Rab7 – biochemical, wildtype, multiplex bead flow cytometry, dose response (AID 1336; call rule not given here)
[5] = target: Ras-related C3 botulinum toxin substrate 1 (Homo sapiens) (UniProt P63000); assay: inhibition of wildtype Rac1 nucleotide loading – biochemical, multiplex bead flow cytometry, dose response (AID 1340;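 active = dose curve with midpoint inside tested range, moderate steepness, plateau gap beyond fit error, low compound glow and bead-link interference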); conditions: GST-Rac1 beads, Bodipy-FL-GTP binding; at 100 µM (top of the series) unless noted
[6] = target: GTPase HRas (Homo sapiens) (UniProt P01112); assay: blockade of GTP loading onto mutant Ras – biochemical, activated mutant, multiplex bead flow cytometry, dose response (AID 1341;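 active = dose-response curve with midpoint inside the tested range, moderate steepness, significant amplitude and little compound fluorescence or bead-attachment interference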;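 note: GST-tagged constitutively activated Ras mutant immobilized on beads and multiplexed with other GTPases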)

Sequence of GTPase HRas (Homo sapiens) (P01112 whole entry, looked up): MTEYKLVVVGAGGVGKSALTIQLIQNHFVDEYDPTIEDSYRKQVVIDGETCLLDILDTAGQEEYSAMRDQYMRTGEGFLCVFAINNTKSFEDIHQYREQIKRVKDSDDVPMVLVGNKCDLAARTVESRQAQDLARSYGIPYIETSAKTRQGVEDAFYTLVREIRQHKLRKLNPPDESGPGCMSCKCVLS
Sequence of Cell division control protein 42 homolog (Homo sapiens) (P60953 whole entry, looked up): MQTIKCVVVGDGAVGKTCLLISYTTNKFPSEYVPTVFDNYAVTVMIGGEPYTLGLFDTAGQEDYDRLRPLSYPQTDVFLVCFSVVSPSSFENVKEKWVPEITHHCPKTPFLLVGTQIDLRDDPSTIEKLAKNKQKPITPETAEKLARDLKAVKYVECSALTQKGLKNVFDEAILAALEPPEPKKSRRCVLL

| Structure (SMILES) | outcome [1] | fluorescence, percent of control (lower = inhibition) [2] [%] | GTP binding, percent of control [3] [%] | outcome [4] | GTP binding signal, raw median fluorescence (lower = inhibition) (MCF (arbitrary fluorescence units)) [5] | outcome [6] |
| --- | --- | --- | --- | --- | --- | --- |
| O=C(O)c1cc(Sc2ccc(F)cc2)nc2ccccc12 | inactive | 59.8 | 86 | inactive | 30.2 | inactive |
| CCOc1ccc(C2C(C(=O)O)CCC(=O)N2C2CCCCC2)cc1 (stereo not given) | inactive | 23 | 59.8 | inactive | 178 | inactive |
| C=CCn1c(SCC(=O)Nc2ccc3c(c2)OCO3)nnc1-c1cc(Br)ccc1O | inactive | 66.9 | 84.9 | inactive | 108 | inactive |
| CCCCCCCCCCCCCCCC(=O)Nc1cccc(C#CC(=O)c2ccc([N+](=O)[O-])cc2)c1 | inactive | 66 | 186 | inactive | 134 | inactive |
| COc1cc([N+](=O)[O-])ccc1N=Nc1c(N)[nH]n(-c2ccccc2)c1=O | inactive | 30.5 | 74.5 | inactive | 188 | inactive |
| COCCCNc1nc(=S)[nH]c2cc(OC)c(OC)cc12 | inactive | 32.5 | 41.5 | inactive | 99 | inactive |
| CCOC(=O)N1CCN(Cc2cn[nH]c2-c2cc3ccccc3o2)CC1 | inactive | 34.4 | 82.1 | inactive | 246 | inactive |
| O=C(C[n+]1cccc(CNC(=O)c2ccc(OC(F)F)cc2)c1)Nc1ccccc1Cl | inactive | 51.9 | 60.5 | inactive | 203 | inactive |
| CCCOc1ccc(OCCSc2nc3ccccc3n2CC(=O)O)cc1 | inactive | 60.2 | 87.7 | inactive | 35.1 | inactive |
| CN1/C(=C\C=C(/C#N)C(=O)Nc2ccc(Cl)cc2)C(C)(C)c2ccccc21 | inactive | 76.8 | 80 | inactive | 226 | inactive |
| Nc1ccc2c(c1)C(=O)C(=O)c1ccccc1-2 | inactive | 22.1 | 57.5 | inactive | 73.8 | inactive |
| Nc1c(S(=O)(=O)c2ccccc2)c2nc3ccccc3nc2n1C1CC1 | inactive | 33.3 | 80 | inactive | 196 | inactive |
| O=C(O)COc1ccccc1/C=N/NC(=O)c1cc(-c2ccc(F)cc2)nc2ccccc12 | inactive | 30.7 | 80.5 | inactive | 177 | inactive |
| COc1ccc2c3c(cccc13)C(=O)N(O)C2=O | inactive | 30.1 | 69.8 | inactive | 145 | inactive |
| Cc1ccccc1C(=O)Nc1cccc(C(=O)N/N=C/c2cc(Cl)cc([N+](=O)[O-])c2O)c1 | inactive | 25.1 | 74.6 | inactive | 191 | inactive |
| Cc1ccccc1/C=C1\SC(=S)N(/N=C/c2cc([N+](=O)[O-])ccc2O)C1=O | inactive | 34.1 | 81.2 | inactive | 228 | inactive |
| C=CCNC(=O)c1cc2c(=O)n3cc(C)ccc3nc2nc1NCC1CCCO1 (stereo not given) | inactive | 51.6 | 58.6 | inactive | 226 | inactive |
| CCOC(=O)c1c2c3c(c(Cl)ccc3[nH]c1=O)C(=O)c1ccccc1-2 | inactive | 19.1 | 46.2 | inactive | 103 | inactive |
| N#C/C(=C(/O)COc1ccc(Br)cc1)c1nnc2n1CCCCC2 | inactive | 29.2 | 79.2 | inactive | 262 | inactive |
| COc1cccc2c(SCC(=O)N/N=C/c3ccc(O)c(O)c3)cc(C)nc12 | inactive | 27.5 | 60.2 | inactive | 119 | inactive |

| Structure (SMILES) | outcome [1] | fluorescence, percent of control (lower = inhibition) [2] [%] | GTP binding, percent of control [3] [%] | outcome [4] | GTP binding signal, raw median fluorescence (lower = inhibition) (MCF (arbitrary fluorescence units)) [5] | outcome [6] |
| --- | --- | --- | --- | --- | --- | --- |
| C=CCOc1cccc(/C=N/NC(=O)CN(c2cc(Cl)ccc2OC)S(=O)(=O)c2ccc(C)c([N+](=O)[O-])c2)c1 | inactive | 50.3 | 56 | inactive | 0 | inactive |
| COc1ccc(-c2cc(=O)c(C(=O)c3ccc(C)cc3)n[nH]2)cc1 | inactive | 35.8 | 80.8 | inactive | 317 | inactive |
| C=CCNc1nc(=S)[nH]c2cc(OC)c(OC)cc12 | inactive | 31.2 | 69.1 | inactive | 148 | inactive |
| COc1cccc2c(SCC(=O)N/N=C/c3ccc(O)cc3O)cc(C)nc12 | inactive | 29.6 | 62.9 | inactive | 110 | inactive |
| Cc1ccc(N2C(=O)c3ccccc3C2Nc2cccnc2)nc1 (stereo not given) | inactive | 37 | 84.5 | inactive | 272 | inactive |
| COc1cc2nc(=S)n(CCCN3CCOCC3)c(N)c2cc1OC | inactive | 38.1 | 79.4 | inactive | 151 | inactive |
| O=C(OC(C(=O)NCc1cccs1)c1ccccn1)c1cccs1 (stereo not given) | inactive | 83.4 | 162 | inactive | 175 | inactive |
| COc1c(C)cccc1C(=O)NC(=S)Nc1ccc2c(c1)Cc1ccccc1-2 | inactive | 73.4 | 151 | inactive | 144 | inactive |
| CCc1ccc(NC(=O)c2cc3c(C)nc4ccccc4c3o2)cc1 | inactive | 51.4 | 93.2 | inactive | 261 | inactive |
| O=C(CCc1ccc(S(=O)(=O)NCCc2ccccc2)cc1)Nc1ccc2c(c1)OCO2 | inactive | 52.3 | 67.2 | inactive | 212 | inactive |
| Cc1ccc(NC(=O)CS(=O)(=O)c2c[nH]c3ccccc23)c(C)c1 | inactive | 46 | 62.9 | inactive | 184 | inactive |
| C=C(C)COc1ccc(-c2n[nH]c(C)c2-c2ccc(Br)cc2)c(O)c1 | inactive | 32.9 | 78.5 | inactive | 265 | inactive |
| COc1ccc(/C=C2\SC(=S)NC2=O)cc1OS(=O)(=O)c1ccc(NC(C)=O)cc1 | inactive | 30.9 | 80.1 | inactive | 261 | inactive |
| O=S(=O)(CC(CN1CCOCC1)N1CCOCC1)c1ccccc1 (stereo not given) | inactive | 43.3 | 92.1 | inactive | 310 | inactive |
| CCCCn1c(O)c(N=NC(=O)c2ccccc2NS(=O)(=O)c2cccs2)c2ccccc21 | inactive | 37.3 | 87.8 | inactive | 280 | inactive |
| CC(=O)Nc1ccc(/C=N/NC(=O)CCN2CCN(c3ccccc3)CC2)cc1 | inactive | 33.8 | 74.7 | inactive | 140 | inactive |
| O=C(Nc1sc2c(c1C(=O)O)CCCCC2)c1ccccc1 | inactive | 29.3 | 74.3 | inactive | 201 | inactive |
| C=CCn1c(COc2ccc(F)cc2)nnc1SCC(=O)c1c[nH]c2c(CC)cccc12 | inactive | 50.5 | 60.7 | inactive | 190 | inactive |
| O=S(=O)(Cc1ccccc1)c1ccccc1-c1nnc(-c2ccccc2)o1 | inactive | 89.9 | 166 | inactive | 188 | inactive |
| CCOc1cc(/C=N/NC(=O)C(C)Sc2ccccc2)ccc1O (stereo not given) | inactive | 31.8 | 73.5 | inactive | 165 | inactive |

| Structure (SMILES) | outcome [1] | fluorescence, percent of control (lower = inhibition) [2] [%] | GTP binding, percent of control [3] [%] | outcome [4] | GTP binding signal, raw median fluorescence (lower = inhibition) (MCF (arbitrary fluorescence units)) [5] | outcome [6] |
| --- | --- | --- | --- | --- | --- | --- |
| C(=N\Nc1nn2cnnc2c2ccccc12)/c1ccco1 | inactive | 31.6 | 64.2 | inactive | 142 | inactive |
| CCN(CC)c1ccc(/C=c2\sc3nnc(-c4ccccc4Cl)n3c2=O)cc1 | inactive | 117 | 128 | inactive | 225 | inactive |
| CCN(CC)S(=O)(=O)c1ccc2c(c1)c(=O)c(C(=O)N1CCc3ccccc3C1)cn2C | inactive | 96.7 | 172 | inactive | 225 | inactive |
| Cc1ccccc1NC(=O)C1CCCN1S(=O)(=O)c1cccc2cccnc12 (stereo not given) | inactive | 39.1 | 84.8 | inactive | 322 | inactive |
| COc1ccc(C(=O)C2CCCN(C(=O)c3cc4nc(C)cc(C)n4n3)C2)cc1F (stereo not given) | inactive | 41.4 | 95.1 | inactive | 274 | inactive |
| O=C(C#Cc1cccc(O)c1)c1ccc([N+](=O)[O-])cc1 | inactive | 71.6 | 196 | inactive | 138 | inactive |
| CCc1nnc(NC(=O)CSc2nnc(CNc3ccc(F)cc3)n2C2CCCCC2)s1 | inactive | 52 | 72.6 | inactive | 0 | inactive |
| Cc1cccc(CCNc2ncccc2C(=O)O)c1 | inactive | 122 | 337 | inactive | 101 | inactive |
| Cc1ccc(Sc2ncccc2C(=O)O)c(C)c1 | inactive | 78 | 78.1 | inactive | 309 | inactive |
| CCOC(=O)Cn1nnnc1CN(Cc1cccs1)Cc1cc2cc(C)cc(C)c2[nH]c1=O | inactive | 81.6 | 161 | inactive | 171 | inactive |
| CC(C)NC(=S)N=Nc1c(O)[nH]c2ccc([N+](=O)[O-])cc12 | inactive | 29.1 | 67.1 | inactive | 128 | inactive |
| Cc1cc2ccccn2c1C(=O)c1ccc(NN)c([N+](=O)[O-])c1 | inactive | 35.2 | 83.1 | inactive | 240 | inactive |
| COc1cc(-c2cc(-c3ccc(O)cc3)nc(N)c2C#N)ccc1O | inactive | 28 | 70.9 | inactive | 158 | inactive |
| Cc1cc(NCc2ccccn2)n2c(nc3ccccc32)c1C#N | inactive | 42.7 | 87.9 | inactive | 192 | inactive |
| N#Cc1c(=O)c2nc(NCc3ccccc3)ncc2n2ccccc12 | inactive | 41.3 | 48.1 | inactive | 0 | inactive |
| Cn1cc(C(=O)N2CCc3ccccc3C2)c(=O)c2cc(S(=O)(=O)N3CCCCC3)ccc21 | inactive | 60.6 | 110 | inactive | 370 | inactive |
| O=c1c2ccccc2nc2c3ccccc3cnn12 | inactive | 46.9 | 88.4 | inactive | 175 | inactive |
| Cc1cccc(CNc2ncccc2C(=O)O)c1 | inactive | 61.9 | 224 | inactive | 57 | inactive |
| Cc1cc(OCCn2cc(C(=O)O)c3ccccc32)ccc1Cl | inactive | 58.3 | 84.4 | inactive | 28.3 | inactive |
| Cc1ccccc1-c1nnc(NC(=O)c2ccc(N3C(=O)CCC3=O)cc2)s1 | inactive | 48.6 | 65.8 | inactive | 236 | inactive |
